Assay results from PubChem BioAssay (Tox21).
Results filed as inconclusive are left out. More than one record can exist for a structure, and the calls need not agree. Calls of active or inactive are those of the source. Unless noted, calls follow the shape of the dose curve; as a rule, active = well fitted curve in the direction sought with a large enough effect in the repeat runs; inconclusive = weak or mixed curves; inactive = no such curve, though single readings can be large; an effect the other way counts as inactive or inconclusive.

Assays:
[1] = qHTS assay to test for compound auto fluorescence at 535 nm (green) in HEK293 cells (AID 720680)
[2] = qHTS assay to test for compound auto fluorescence at 460 nm (blue) in HEK293 cell free culture (AID 720681)
Summary of the method: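 Blue fluorescence (Ex 405/Em 460 nm, triamterene-equivalent) was read immediately after pin transfer of compound or DMSO into medium (DMEM, 10% FBS) without cells.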

[3] = qHTS assay to test for compound auto fluorescence at 535 nm (green) in HEK293 cell free culture (AID 720682)
Summary of the method: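 Fluorescein serves as the green reference fluorophore; each compound's intrinsic emission at 535 nm (excitation 485 nm) is reported as an equivalent amount of that dye, measured in serum-containing DMEM without cells.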

[4] = qHTS assay to test for compound auto fluorescence at 590 nm (red) in HEK293 cell free culture (AID 720683)
Summary of the method: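 Red-channel autofluorescence of compounds in culture medium (DMEM, 10% FBS), no cells, measured at 540/590 nm. Rose Bengal sodium is the reference fluorophore for equivalence.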

[5] = qHTS assay to test for compound auto fluorescence at 590 nm (red) in HepG2 cell free culture (AID 720684)
Summary of the method: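 Plate contents were MEM with 10% FBS plus test compound or DMSO, no cells. Fluorescence was recorded with 540 nm excitation and 590 nm emission.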

[6] = qHTS assay to test for compound auto fluorescence at 460 nm (blue) in HepG2 cell free culture (AID 720685)
Summary of the method: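 Compound (23 nL) or DMSO pinned into cell-free MEM with 10% FBS; blue fluorescence read at 405/460 nm excitation/emission, expressed as auto-fluorescence equivalency to triamterene.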

[7] = qHTS assay to test for compound auto fluorescence at 535 nm (green) in HepG2 cell free culture (AID 720686)
[8] = qHTS assay to test for compound auto fluorescence at 460 nm (blue) in HepG2 cells (AID 720687)
Summary of the method: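 Blue-channel autofluorescence (Ex/Em 405/460 nm, triamterene-equivalent) was measured after 1 hr compound exposure at 37 C, 5% CO2. Cells were HepG2, plated overnight at 37 C in MEM plus 10% FBS.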

[9] = target: Glucocorticoid receptor (Homo sapiens) (UniProt P04150); test: qHTS assay to identify small molecule agonists of the glucocorticoid receptor (GR) signaling pathway (AID 720691; active = well fitted activation curve with a large enough effect in the signal ratio in the repeat runs, not every such curve was filed as active; the % refers to the signal ratio; also: potency is read from the fitted curve at half-maximal effect); details: GR-bla HeLa, beta-lactamase reporter ratio, 18 h; activation: at 62.4 µM (top of the series)
Chain of Glucocorticoid receptor (Homo sapiens) (P04150 whole entry, looked up): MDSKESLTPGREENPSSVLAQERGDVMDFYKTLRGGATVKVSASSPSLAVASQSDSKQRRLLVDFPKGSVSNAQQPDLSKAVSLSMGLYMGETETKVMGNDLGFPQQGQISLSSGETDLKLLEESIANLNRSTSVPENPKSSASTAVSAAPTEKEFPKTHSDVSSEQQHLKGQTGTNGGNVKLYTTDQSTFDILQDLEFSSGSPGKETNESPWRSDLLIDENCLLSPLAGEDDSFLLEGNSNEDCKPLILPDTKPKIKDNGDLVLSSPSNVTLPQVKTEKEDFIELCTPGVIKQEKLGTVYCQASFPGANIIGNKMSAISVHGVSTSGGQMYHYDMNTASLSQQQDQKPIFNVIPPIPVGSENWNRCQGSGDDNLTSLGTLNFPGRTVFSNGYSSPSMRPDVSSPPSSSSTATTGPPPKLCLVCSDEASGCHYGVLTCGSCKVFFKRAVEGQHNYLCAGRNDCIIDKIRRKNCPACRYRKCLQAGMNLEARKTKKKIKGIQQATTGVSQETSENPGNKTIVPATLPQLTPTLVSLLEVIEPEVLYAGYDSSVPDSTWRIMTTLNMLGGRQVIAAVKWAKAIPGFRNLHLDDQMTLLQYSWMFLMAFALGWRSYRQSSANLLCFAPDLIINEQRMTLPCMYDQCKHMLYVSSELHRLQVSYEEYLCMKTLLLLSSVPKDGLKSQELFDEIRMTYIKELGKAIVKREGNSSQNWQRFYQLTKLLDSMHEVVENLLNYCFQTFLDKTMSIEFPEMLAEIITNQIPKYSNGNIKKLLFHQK
Summary of the method: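 Beta-lactamase reporter activity, read as fluorescence intensity, was measured in GR-bla HeLa cells exposed to compounds for 18 h at 37 C and then loaded with LiveBLAzer B/G FRET substrate for 2 h at room temperature.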

[10] = qHTS assay to identify small molecule antagonists of the glucocorticoid receptor (GR) signaling pathway - cell viability counter screen (AID 720693); also: nearly all actives have a fitted effect of over 55% in size; also: potency is read from the fitted curve at half-maximal effect
[11] = qHTS assay for identifying genotoxic compounds that show differential cytotoxicity against isogenic chicken DT40 cell lines with known DNA damage response pathways - Rev3 mutant cell line (AID 743014); also: nearly all actives have a fitted effect of over 55% in size; also: potency is read from the fitted curve at half-maximal effect
[12] = qHTS assay for identifying genotoxic compounds that show differential cytotoxicity against isogenic chicken DT40 cell lines with known DNA damage response pathways - Rad54/Ku70 mutant cell line (AID 743015); also: nearly all actives have a fitted effect of over 60% in size; also: potency is read from the fitted curve at half-maximal effect
[13] = qHTS assay to identify small molecule antagonists of the androgen receptor (AR) signaling pathway using the MDA cell line - cell viability counter screen (AID 743041; also: nearly all actives have a fitted effect of over 45% in size; also: potency is read from the fitted curve at half-maximal effect)
Summary of the method: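 R1881-driven MDA-kb2 AR-luc cells, 3,000/well, were dosed with library compounds for 16 h; cell health came from CellTiter-Fluor fluorescence in the reporter wells.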

[14] = target: Glucocorticoid receptor (Homo sapiens) (UniProt P04150); test: qHTS assay to identify small molecule antagonists of the glucocorticoid receptor (GR) signaling pathway (AID 720692; active = well fitted inhibition curve with a large enough effect in the signal ratio in the repeat runs, not every such curve was filed as active; the % refers to the signal ratio)
Summary of the method: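 Fluorescence from cleaved LiveBLAzer B/G FRET substrate reports GRE-driven beta-lactamase in HeLa cells; compounds are tested against 5 nM dexamethasone (final) over 18 h at 37 C, substrate incubation 2 h at room temperature.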

[15] = qHTS assay for identifying genotoxic compounds that show differential cytotoxicity against isogenic chicken DT40 cell lines with known DNA damage response pathways - wild type cell line (AID 743012); also: nearly all actives have a fitted effect of over 60% in size; also: potency is read from the fitted curve at half-maximal effect
Summary of the method: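 Quantitative HTS on parental DT40 cells: 40 h compound treatment at 37 C/5% CO2, with viability then determined by CellTiter-Glo luminescence. Values serve as the DNA repair-proficient reference for differential cytotoxicity.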

[16] = qHTS assay to identify small molecule antagonists of the androgen receptor (AR) signaling pathway - cell viability counter screen (AID 743033; also: nearly all actives have a fitted effect of over 45% in size; also: potency is read from the fitted curve at half-maximal effect)
[17] = target: Androgen receptor (Homo sapiens) (UniProt P10275); test: qHTS assay to identify small molecule agonists of the androgen receptor (AR) signaling pathway using the MDA cell line (AID 743040; also: nearly all actives have a fitted effect of over 20% in size)
Chain of Androgen receptor (Homo sapiens) (P10275 whole entry, looked up): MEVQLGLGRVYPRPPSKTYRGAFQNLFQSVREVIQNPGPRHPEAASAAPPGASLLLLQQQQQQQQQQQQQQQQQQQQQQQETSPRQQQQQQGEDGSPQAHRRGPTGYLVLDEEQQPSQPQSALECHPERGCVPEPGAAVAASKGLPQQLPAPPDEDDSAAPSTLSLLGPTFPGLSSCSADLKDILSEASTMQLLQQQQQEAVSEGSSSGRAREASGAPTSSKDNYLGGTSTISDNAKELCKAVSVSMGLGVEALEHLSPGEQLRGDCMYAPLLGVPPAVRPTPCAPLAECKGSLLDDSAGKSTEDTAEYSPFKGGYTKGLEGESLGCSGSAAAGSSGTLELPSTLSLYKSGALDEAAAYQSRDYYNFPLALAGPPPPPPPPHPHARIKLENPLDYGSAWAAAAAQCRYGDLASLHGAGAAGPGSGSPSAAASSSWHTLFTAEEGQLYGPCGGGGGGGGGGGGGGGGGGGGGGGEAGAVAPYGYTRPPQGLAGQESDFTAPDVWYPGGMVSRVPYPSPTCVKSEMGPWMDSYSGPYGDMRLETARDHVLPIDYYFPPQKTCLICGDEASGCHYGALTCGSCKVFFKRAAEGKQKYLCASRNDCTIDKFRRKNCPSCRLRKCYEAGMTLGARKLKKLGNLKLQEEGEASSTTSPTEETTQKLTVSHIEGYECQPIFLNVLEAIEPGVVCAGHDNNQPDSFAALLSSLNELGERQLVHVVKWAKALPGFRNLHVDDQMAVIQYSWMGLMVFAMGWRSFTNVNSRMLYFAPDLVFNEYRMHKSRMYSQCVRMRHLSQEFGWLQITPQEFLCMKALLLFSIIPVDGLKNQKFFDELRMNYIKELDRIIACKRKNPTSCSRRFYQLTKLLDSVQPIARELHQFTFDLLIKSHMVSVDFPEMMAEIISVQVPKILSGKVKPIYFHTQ
Summary of the method: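 After a 5 h incubation at 37C and 0% CO2, MDA-kb2 reporter cells were dosed with compounds in DMSO and kept 16 h under the same conditions. Luciferase activity was then read as luminescence with ONE-Glo.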
% is scaled to controls: 0 for no effect and ±100 for the full control effect.

OCCCCCCCCCCCCBr
inactive: outcome [1] | Potency [2] | outcome [3] | Potency [4] | Potency [5] | Potency [6] | Potency [7] | Potency [8] | Potency [9] | Potency [10] | Potency [13]
active: Potency [11] 3.92 µM | Potency [12] 5.53 µM

Cc1ccc(O)c(C(C)(C)C)c1
active: Potency [12] 15.3 µM | Potency [16] 15.5 µM
27.3 µM (active) and inactive: Potency [15]
inactive: outcome [1] | Potency [2] | outcome [3] | Potency [4] | Potency [5] | Potency [6] | Potency [7] | Potency [8] | Potency [14]

CCOC(=O)/C=C(C)/C=C/C=C(C)/C=C/c1c(C)cc(OC)c(C)c1C
active: Potency [15] 9.44 µM | Potency [11] 2.37 µM | Potency [12] 6.68 µM
inactive: outcome [1] | Potency [2] | outcome [3] | Potency [4] | Potency [5] | Potency [6] | Potency [7] | Potency [8] | Potency [14] | Potency [10] | Potency [16] | Potency [13]

NNc1nc(-c2ccccc2)cs1
inactive: outcome [1] | Potency [2] | outcome [3] | Potency [4] | Potency [5] | Potency [6] | Potency [7] | Potency [8] | Potency [9] | Potency [10] | Potency [15] | Potency [11] | Potency [12] | Potency [16] | Potency [13]

Cc1onc(-c2ccccc2Cl)c1C(=O)N[C@@H]1C(=O)N2[C@@H]1SC(C)(C)[C@@H]2C(=O)O
inactive: fluorescence, % of fluorescein [1] 0.0884% [at 18.6 µM] | fluorescence, % of fluorescent control [2] 0.0563% [at 18.6 µM] | activity change [3] 0.0013% [at 18.6 µM] | fluorescence, % of fluorescent control [4] 0.401% [at 18.6 µM] | fluorescence, % of Rose Bengal [5] -0.203% [at 18.6 µM] | fluorescence, % of fluorescent control [6] 0.0226% [at 18.6 µM] | fluorescence, % of fluorescein control [7] 0.101% [at 18.6 µM] | fluorescence, % of fluorescent control [8] 0.0164% [at 18.6 µM] | Potency [9] | Potency [10] | Potency [15] | Potency [12] | Potency [13]

O=C(OC[C@H]1O[C@@H](OC(=O)c2cc(O)c(O)c(OC(=O)c3cc(O)c(O)c(O)c3)c2)[C@H](OC(=O)c2cc(O)c(O)c(OC(=O)c3cc(O)c(O)c(O)c3)c2)[C@@H](OC(=O)c2cc(O)c(O)c(OC(=O)c3cc(O)c(O)c(O)c3)c2)[C@@H]1OC(=O)c1cc(O)c(O)c(OC(=O)c2cc(O)c(O)c(O)c2)c1)c1cc(O)c(O)c(OC(=O)c2cc(O)c(O)c(O)c2)c1
inactive: outcome [1] | Potency [2] | outcome [3] | Potency [4] | Potency [5] | Potency [6] | Potency [7] | Potency [8] | Potency [14]
active: Potency [10] 16.9 µM | Potency [15] 5.96 µM | Potency [12] 11.9 µM | Potency [16] 19 µM | Potency [13] 22.1 µM

c1ccc(CSCc2ccccc2)cc1
inactive: outcome [1] | Potency [2] | outcome [3] | Potency [4] | Potency [5] | Potency [6] | Potency [7] | Potency [8] | Potency [9] | Potency [10] | Potency [15] | Potency [11] | Potency [12] | Potency [16] | Potency [13]

Cc1nc(-c2ccc3c(c2)CCN(CCC2CCC(NC(=O)/C=C/c4ccc(F)cc4)CC2)CC3)no1 (configuration not stated)
active: Potency [9] 21.9 µM | Potency [15] 0.386 µM | Potency [11] 0.687 µM | Potency [12] 0.546 µM
inactive: outcome [1] | Potency [2] | outcome [3] | Potency [4] | Potency [5] | Potency [6] | Potency [7] | Potency [8] | Potency [10] | Potency [17] | Potency [13]
